Laboratory results taken from paper PMC4552634, “A New Set of Chemical Starting Points with Plasmodium falciparum Transmission-Blocking Potential for Antimalarial Drug Discovery” (PLoS ONE, 2015).
The whole screen tested about 13,000 compounds, of which about 3,200 (25%) showed an effect of 50% or more. This is one part of the list.

test system: P. falciparum stage V gametocytes; set-up: BacTiter-Glo ATP luminescence viability of purified stage V gametocytes in 384-well plates, per cent inhibition versus DMSO; conditions: 48 h, 5 µM; inhibitor

Structure (SMILES) | % Inhibition
Oc1ccc2[nH]cc(C3CCN(CCCNCc4ccc(-c5ccccc5)cc4)CC3)c2c1 [TCMDC-139047] | 101.4%
COc1ccc(CN2CCC(Oc3cccc(NC(=O)c4ccc(C(F)(F)F)cc4)c3)CC2)cc1 [TCMDC-133735] | -21.77%
CC(C)(C)Oc1ccc(C[C@@H]2NC3(C(=O)N(Cc4ccc(Cl)c(Cl)c4)c4ccccc43)C3C(=O)N(c4ccc(Br)cc4)C(=O)C32)cc1 (stereo partly drawn) [TCMDC-139775] | -22.32%
Cc1cc2nc(-c3ccc(OCC(=O)NCc4ccc(C(C)(C)C)cc4)cc3)[nH]c2cc1C [TCMDC-140440] | 63.48%
NC(N)=Nc1nc(-c2cccc(NC(=O)Cc3ccccc3)c2)cs1 [TCMDC-139599] | 13.87%
Cc1noc(C)c1-c1ccc2c(Nc3cccc4c3-c3ccccc3C4=O)c(C(=O)NCc3ccccc3I)cnc2c1 [TCMDC-136308] | 93.19%
O=C(NCc1cccc(F)c1)Nc1cccc(-c2ccc(-c3nc4ccc(F)cc4[nH]3)cc2)c1 [TCMDC-133293] | 6.951%
COc1ccc(Cc2nc3c(n2C(C)=O)SC(c2ccc(Cl)c(Cl)c2)=NN3C(C)=O)cc1 [TCMDC-125189] | 18.21%
Clc1cc(Cl)c2cc(CN[C@H]3CCC[C@@H]3CNc3nc4ccccc4[nH]3)[nH]c2c1 [TCMDC-139878] | 63.13%
CCn1c(-c2nonc2N)nc2c(-c3cccc(NC(=O)Nc4ccccc4Cl)c3)ncc(OCCCN)c21 [TCMDC-136192] | 107.4%
COc1ccc2c(=O)c(-c3ccc(OC(F)(F)F)cc3)c(C)[nH]c2c1 [TCMDC-138811] | 45.07%
COC(=O)C(c1ccc(NC(=O)[C@H](CC(C)C)NC(=O)OC(C)(C)C)cc1)c1ccc(NC(=O)[C@H](CC(C)C)NC(=O)OC(C)(C)C)cc1 [TCMDC-131874] | -21.29%
COc1ccc2nccc([C@@H](O)CN3CCC(NC(=O)Cn4nc(-c5ccc(C(F)(F)F)cc5)ccc4=O)CC3)c2c1 [TCMDC-141042] | -2.454%
COc1ccc2ncc(C#N)c(CCN3CCC(NCc4cnc5c(c4)OCCO5)CC3)c2n1 [TCMDC-135230] | 35.06%
CC1CN(c2ccnc3ccc(Sc4ccc(Oc5ccccc5)cc4)cc23)CC(C)N1 (centres unmarked) [TCMDC-135857] | 94.55%
Fc1ccc2nc(-c3ccc(-c4cccc(CN5CCN(CCN6CCOCC6)CC5)c4)cc3)[nH]c2c1 [TCMDC-133936] | -11.53%
COc1ccc2ncc(F)c(CCN3C4CCC3CC(NCc3ccc5c(c3)OCCO5)C4)c2n1 (centres unmarked) [TCMDC-135638] | 37.56%
NC(=O)c1cccc(CNC(=O)NC[C@H]2CN(Cc3ccc(Cl)c(Cl)c3)CCO2)c1 [TCMDC-138745] | 31.93%
COc1ccc(-c2ccccc2CNc2nc(NCCc3ccc(O)cc3)nc(N3CCNCC3)n2)cc1 [TCMDC-133785] | 16.29%
CCn1cnc2c(N3CCCC3=O)cc(C(=O)N[C@@H](Cc3ccccc3)[C@H](O)CNC3CCCCC3)cc21 [TCMDC-135231] | -30.5%
CN(CCN1CCCC1)c1nc2ccc(-n3cnc4cc(-c5ccc(Cl)cc5)sc4c3=O)cc2[nH]1 [TCMDC-138918] | 5.034%
CC(C)(CNC(=O)C1CCN(CC2CCCCC2)CC1)c1nc(-c2ccc(Cl)c(O)c2)c(-c2ccncc2)[nH]1 [TCMDC-141147] | -93.22%

Structure (SMILES) | % Inhibition
COc1ccc2nccc([C@@H](O)CN3CCC(NS(=O)(=O)c4cc(Br)c(Br)s4)CC3)c2c1 [TCMDC-141306] | 29.28%
COc1cc2nc(N3CCC(CNC(=O)c4ccc(C(C)=O)cc4)CC3)nc(N)c2cc1OC.O=C(O)C(F)(F)F [TCMDC-138210] | 69.3%
CCN1CCC(N(Cc2ccc(-c3ccc(C(F)(F)F)cc3)cc2)C(=O)Cn2c(CCc3cccc(F)c3F)cc(=O)c3ccccc32)C1 (stereo not drawn) [TCMDC-141300] | 90.33%
Clc1cccc(C23N=C(Nc4nc5ccccc5[nH]4)NC2(c2ccccc2)NC(Nc2nc4ccccc4[nH]2)=N3)c1 (centres unmarked) [TCMDC-139089] | 3.895%
CCc1nc(N)nc(N)c1CCCOc1ccccc1Cl [TCMDC-137928] | -12.09%
COC(=O)c1ccc2nc(-c3ccc(C(=O)NC4CCN(Cc5ccccc5)CC4)s3)[nH]c2c1 [TCMDC-140426] | -65.59%
C[C@H](NC(=O)[C@H](Cc1ccccc1)NC(=O)OC(C)(C)C)C(=O)N[C@@H](CC1CCCCC1)C(O)CN (some centres unmarked) [TCMDC-137178] | -9.62%
Cc1c(CN2CCCCC2)cccc1OCCCNc1nc(NCCc2ccc(O)cc2)nc(N2CCNCC2)n1 [TCMDC-134046] | 87.79%
CC(=O)Nc1nc(N)c2c(ccc3c2ccn3CC(C)C)n1 [TCMDC-137971] | 0.8169%
C=CCc1cc(Cc2cnc(N)nc2N)c2ccc(C)nc2c1OC [TCMDC-137891] | -15.21%
COc1cccc(CCNc2nc(NCc3ccccc3)c3cc(OC)c(OC)cc3n2)c1 [TCMDC-135267] | 71.62%
O=C(Nc1cccc(-c2nn3ccccc3c2-c2ccnc(Nc3ccc(Cc4ccncc4)cc3)n2)c1)c1c(F)cccc1F [TCMDC-135845] | -48.11%
CN(C)CCNc1nccc(N2CCc3ncnc(Nc4ccc(OCc5cccc(F)c5)c(Cl)c4)c3C2)n1 [TCMDC-135405] | 71.57%
O=C(c1csc(-c2cccnc2)n1)N1CCc2cc3nccc(N4CCN5CCC[C@H]5C4)c3cc21 [TCMDC-140044] | 44.75%
CC(C)(CNC(=O)C1CCN(Cc2ccc(Cl)cc2)CC1)c1nc(-c2ccc(Cl)c(O)c2)c(-c2ccncc2)[nH]1 [TCMDC-141138] | -35.73%
CC(C)C[C@H](NC(=O)c1ccc(OCCN2CCOCC2)cc1)C(=O)N[C@H](/C=N/N(C)C(=O)c1ccccc1)CCc1ccccc1 [TCMDC-135854] | 17.32%
O=C(CN1CCCC1)Nc1cccc(C(=O)Nc2cccc(C(F)(F)F)c2)c1 [TCMDC-124512] | 78.8%
OCCCCCCNc1ccnc2[nH]c3ccc(I)cc3c12 [TCMDC-131830] | 10%
Cc1cccc2nc(-c3ccc(-c4ccc(CN5CCC(C(N)=O)CC5)cc4)cc3)[nH]c12.O=C(O)C(F)(F)F [TCMDC-132688] | 10.12%
O=C(NCC1CC1)C1CCN(C(c2ccccc2)c2cc(F)cc(F)c2)CC1 (centres unmarked) [TCMDC-135513] | 62.39%
Cc1[nH]c(C)c(-c2ccc(Sc3ccc(Cl)cc3)cc2)c(=O)c1Br [TCMDC-137404] | 66.05%
CCc1ccc(S(=O)(=O)Nc2ccc(CCN3CCC(N4CCCCC4)CC3)cc2)cc1 [TCMDC-134089] | 86.75%
